PubChem BioAssay (Tox21)
Inconclusive results are not listed. Entries that show only a call come without a potency. Active and inactive are the calls of the source. Calls follow the shape of the dose curve; as a rule, active = well fitted cell-killing curve with a large enough effect in the repeat runs; inconclusive = weak or mixed curves, or effect the other way; inactive = flat fitted curve, though single readings scatter.

Assay: qHTS assay to identify small molecule agonists of the sonic hedgehog signaling (Shh) pathway - cell viability counter screen (AID 1259366); also: nearly all actives have a fitted effect of over 50% in size
Settings: NIH/3T3 Gli1-Luc viability, CellTiter-Fluor, 24 h; series mostly up to 92.4 µM
Description: National Center for Advancing Translational Sciences [NCATS]
NIH Chemical Genomics Center [NCGC]
U.S. Environmental Protection Agency [EPA]
National Institutes of Environmental Health Sciences [NIEHS]
National Toxicology Program [NTP]
U.S. Food and Drug Administration [FDA]
The sonic hedgehog (Shh) pathway is essential for normal embryonic development. Dysregulation of the Shh pathway can cause severe developmental defects in organs. Therefore chemicals that interfere with the pathway are potential developmental toxicants. A cell line designated 3T3Gli1-Luc (DMB/OARSA/CFSAN/FDA, Laurel, MD), a NIH/3T3 derived clone containing stably integrated Gli1-Luc reporter is used to detect chemical interference of the Shh pathway, by changes in the expression of the firefly Luc gene under the control of the Gli1 transcriptional response element. This cell line was used to screen Tox21 libraries for identifying and prioritizing the potential developmental toxicants that interfere Shh pathway. The cytotoxicity of the compounds was tested in parallel by measuring the cell viability using CellTiter-Fluor assay system (Promega, Madison, WI) in the same wells.
Tox21 Assay Protocol Summary:
3T3 Gli1-Luc cells were dispensed at 2,000 per well in 5uL of culture medium into white solid bottom 1536-well plates (Greiner Bio-One, Monroe, NC) using a Multidrop Combi (Thermo Scientific, Waltham, MA) dispenser. The assay plates were incubated at 37 C and 5% CO2 for 4hr, and then 23nL of compounds dissolved in DMSO and positive control were transferred using a Pintool station (Wako, San Diego, CA). The assay plates were incubated at 37C and 5% CO2 for 24hr. For viability read, after 23hr of compound treatment, 1uL of CellTiter-Fluor reagent (Promega Corporation, Madison, WI) was added to each well of the assay plates using Flying Reagent Dispenser (FRD, Aurora Discovery, San Diego, CA) and incubated the assay plates at 37C for 1hr. The fluorescence signal was quantified using a ViewLux plate reader (Perkin Elmer, Shelton, CT).
Potency is read from the fitted curve at half-maximal effect.

Structure (SMILES)	Potency
CCCOc1ccc2nc(NC(=O)OC)[nH]c2c1	inactive
CN1CCC(=C2c3ccccc3CCc3sccc32)CC1	inactive
CC(=O)N(O)CCCCCNC(=O)CCC(=O)N(O)CCCCCNC(=O)CCC(=O)N(O)CCCCCN	inactive
CC(=O)Nc1ccc(/C=N/NC(N)=S)cc1	inactive
Cc1cc(CC(=O)O)c(C)n1-c1ccc(Cl)cc1	inactive
c1ccc(-c2nc[nH]c2-c2ccccc2)cc1	inactive
Cc1ccc(C(N)=O)cc1N	inactive
OCCC1CCCCN1 (stereo not given)	inactive
Cc1ccc2c(ccc3ccccc32)c1	inactive
CCCCCC/C=C/C=O	inactive
CC(=O)[C@@]1(O)CC[C@H]2[C@@H]3C[C@H](C)C4=CC(=O)CC[C@]4(C)[C@H]3CC[C@@]21C	inactive
Cc1cccc(Oc2ccccc2)c1	inactive
Cc1cc(NC(=O)C(=O)O)cc(C)c1Oc1ccc(O)c2c1CCC2	inactive
CC(=O)/C=C/C1C(C)=CCCC1(C)C (stereo not given)	inactive
CCOc1ccc2[nH]cc(C(=O)NCc3ccccc3)c(=O)c2n1	inactive
N#Cc1c(F)cccc1F	inactive
O=C(NN1CCCC1)NS(=O)(=O)c1ccc(Cl)cc1	inactive
C1=Cc2ccccc2C1	inactive
CC(O)C1CCCCC1 (stereo not given)	inactive
N#CCCNCCC#N	inactive

Structure (SMILES)	Potency
O=C(c1ccc(O)cc1)c1ccc(O)cc1	inactive
O=C(O)Cc1cc(I)c(Oc2ccc(O)c(I)c2)c(I)c1	inactive
CCCCCCCCC(CO)CCCCCC (stereo not given)	inactive
COC(Cc1ccccc1)OC	inactive
CC1=CCC(C(C)C)C=C1 (stereo not given)	inactive
C1CCC2OC2C1 (stereo not given)	inactive
CCN(CC)CCOC(=O)C1(c2ccccc2)CCCC1	inactive
CCc1nn(C2CCCCC2)c2cc(C3(C#N)CCC(C(=O)O)CC3)ccc12 (stereo not given)	30.6 µM (active)
C=CC(=O)OCC(C)OCC(C)OCC(C)OC(=O)C=C (stereo not given)	24.3 µM (active)
CC(C)(Oc1ccc(Cl)cc1)C(=O)OCCCOC(=O)C(C)(C)Oc1ccc(Cl)cc1	inactive
CNCC[C@@H](Oc1ccccc1C)c1ccccc1	inactive
Cn1sccc1=O	48.6 µM (active)
CN1CCN(C2=Nc3cc(Cl)ccc3Nc3ccccc32)CC1	13.3 µM (active)
O=C(c1ccccc1)c1ccc2n1CCC2C(=O)O (stereo not given)	inactive
CC1=CC(=O)/C(=C(/C)O)C(=O)O1	inactive
COCCOCCOCCOCCOC	inactive
Cc1cc(C)c(S(=O)(=O)O)cc1N=Nc1cc(S(=O)(=O)O)c2ccccc2c1O	27.3 µM (active)
CCCCOC(=O)/C=C\C(=O)OCCCC	inactive
CCCCCCc1ccc(N)cc1	inactive
CN(C)CCCNCCCN	27.2 µM (active)
